# Experimental data taken from PubChem BioAssay (NCATS).
# Results filed as inconclusive are left out. A call without a number means that no potency is given here. Active and inactive are the calls of the source. Calls come from the whole dose curve; as a rule, active = well fitted curve in the direction sought with a large enough effect; inconclusive = small, poorly fitted or top-dose-only effect, or another doubt; inactive = no such curve, though single readings can be large; an effect the other way counts as inactive or inconclusive.
# Columns and labels:
# [1] = biological target: Calcium and integrin-binding protein 1 (Homo sapiens) (UniProt Q99828); test: Primary qHTS for Identification of Calcium Integrin Binding Protein 1 (CIB1) Competitor (AID 1508620); settings: CIB1-GST / FITC-alphaIIb peptide fluorescence polarization; series mostly up to 57.7 µM;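 note: GST tagged CIB1 binding a fluorescein labelled alphaIIb integrin peptide tracer; top concentration of the series differs between compounds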
# Outline: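 Fluorescence polarization competition: GST-tagged CIB1 (1 uM final) preincubated with compound 15 min at room temperature, then FITC-labelled alphaIIb peptide (100 nM final) added. After 15 min at room temperature, polarization read at Ex 480/Em 540.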
# [2] = Primary qHTS for inhibitors of nuclear receptor binding SET domain protein 2 (NSD2) in an isogenic RCH-ACV NSD2 p.E1099K mutant (9B) (AID 1645876); settings: RCH-ACV NSD2 E1099K (9B) viability, CellTiter-Glo, 72 h; series mostly up to 44.9 µM; note: nearly all actives have a fitted effect of over 70% in size
# [3] = Primary qHTS for inhibitors of nuclear receptor binding SET domain protein 2 (NSD2) in an RCH-ACV wild type WT cells (2C) (AID 1645877); settings: RCH-ACV (leukaemia line) NSD2 WT (2C) viability, CellTiter-Glo, 72 h; series mostly up to 44.9 µM; note: nearly all actives have a fitted effect of over 70% in size
# Chain of Calcium and integrin-binding protein 1 (Homo sapiens) (Q99828 whole entry, looked up): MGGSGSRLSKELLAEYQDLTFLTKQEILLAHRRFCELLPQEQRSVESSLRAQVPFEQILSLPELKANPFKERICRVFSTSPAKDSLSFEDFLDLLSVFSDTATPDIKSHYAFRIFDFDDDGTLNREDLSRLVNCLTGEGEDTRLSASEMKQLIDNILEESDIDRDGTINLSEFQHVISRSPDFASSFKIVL
SMILES,Potency [1],Potency [2],Potency [3]
COc1ccc(C(=O)OC2C3C=COC(OC4OC(CO)C(O)C(O)C4O)C3C3(CO)OC23)cc1OC (stereo unspecified),inactive,inactive,
C=CC(C)(O)CCC1C(C)(O)CCC2C(C)(C)CCCC21C (stereo unspecified),inactive,inactive,
CC(O)C/C=C/C=C/C(=O)OC1C=C2COC(=O)C2(O)C2(C)CCCC(C)(C)C12 (stereo unspecified),inactive,inactive,
CC(=O)OC1CC(C(C)(C)O)OC2CCC3(C)OC4=C(C(=O)C=C5C(C)C(OC(C)=O)C6(C)C(C)OC546)C(O)C3C12C (stereo unspecified),inactive,inactive,inactive
C/C=C1/[C@H](O[C@@H]2O[C@H](CO)[C@@H](O)[C@H](O)[C@H]2O)OC=C2C(=O)O[C@@H]3C[C@@H](C(C)CO)[C@H](COC(=O)C[C@H]21)[C@H]3C (stereo partly specified),inactive,inactive,
COc1c2ccoc2nc2c(OC)c(O[C@@H]3O[C@@H](C)[C@H](O)[C@@H](O[C@@H]4O[C@H](CO)[C@@H](O)[C@H](O)[C@H]4O)[C@H]3OC(C)=O)ccc12,inactive,inactive,inactive
C=C1CCC2C(C)(C(=O)OC)CCCC2(C)C1CCC1=CCOC1=O (stereo unspecified),inactive,inactive,
